D2 ag-1: activates the human D2 dopamine receptor; AID 624465; activation, % (no concentration beside the values); 360,000 compounds, 0.084% hits; DiscoveRx PathHunter D2 beta-arrestin, luminescence, 90 min; 100% = 57 uM dopamine signal; in the data active means activation above about 40%; inconclusive means between about 15% and that limit
Target sequence (P14416 whole entry, looked up): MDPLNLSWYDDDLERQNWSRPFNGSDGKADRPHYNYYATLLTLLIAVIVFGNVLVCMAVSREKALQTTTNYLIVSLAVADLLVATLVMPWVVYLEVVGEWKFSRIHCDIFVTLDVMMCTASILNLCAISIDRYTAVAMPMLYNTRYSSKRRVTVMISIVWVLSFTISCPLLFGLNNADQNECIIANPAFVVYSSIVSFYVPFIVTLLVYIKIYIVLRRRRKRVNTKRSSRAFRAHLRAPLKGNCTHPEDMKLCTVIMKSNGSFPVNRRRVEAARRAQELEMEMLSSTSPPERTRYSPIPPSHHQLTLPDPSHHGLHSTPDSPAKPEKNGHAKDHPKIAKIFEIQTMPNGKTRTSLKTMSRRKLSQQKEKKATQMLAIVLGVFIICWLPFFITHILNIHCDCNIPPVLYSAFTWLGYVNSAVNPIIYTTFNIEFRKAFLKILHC
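Agonist mode: compounds alone added to overnight-plated D2 PathHunter cells for 90 min at 37 C, with 57 uM final dopamine (EC100) defining full response. Beta-arrestin recruitment detected by chemiluminescent reagent, read after 1 h at ambient temperature.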
D2 ag-2: activates the human D2 dopamine receptor | HEK293 T-REx D2 cells, calcium flux agonist mode | activation, % at 2 µM | 340,000 compounds, 0.53% hits | AID 485358;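 active means activation over 3 SD above normal in the single-dose calcium agonist read, cut at about 30% in these data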; further: 0% is about no effect
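Tetracycline-induced HEK293 Trex cells with D2 receptor force-coupled to calcium signaling, plated overnight at 30 C and loaded with no-wash calcium dye. Calcium flux read kinetically for 180 s after compound addition; responses flag agonists.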
D2 PAM-1: positive allosteric modulators of human D2 dopamine receptor; AID 624464; P14416; potentiation, % (test concentration not listed); 360,000 compounds, 0.23% hits; DiscoveRx D2 beta-arrestin cells, luminescence, 90 min; 100% = 57 uM dopamine signal; in the data active means potentiation above about 50%; inconclusive means mostly about 30% to 49%
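D2 cells co-treated with compound plus 50 nM dopamine (EC20) for 90 min at 37 deg C to detect potentiation. Beta-arrestin recruitment was read as enzyme-fragment luminescence after 1 h at ambient temperature. Full response was set by 57 uM dopamine.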
D2 antagonist: antagonizes the human D2 dopamine receptor; inhibition, % at 10 µM; 340,000 compounds, 2% hits; HEK293 TREx D2 cells, calcium flux, dopamine EC80; P14416; in the data active means inhibition above about 30%; inactive means below that, where a call was filed; further: 0% is about no effect
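Calcium flux kinetic readout in an inducible HEK293 TREx D2 line plated overnight at 30 C. After 180 s compound exposure, an EC80 dopamine challenge follows with another 180 s kinetic read to detect antagonism.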
Apoferritin bind: binds horse apoferritin like a general anesthetic. Potency, µM (doses to about 77.5 µM), without a hit: at the top dose activity change, negative = displacement, usual class: inhibitors. apoferritin/1-aminoanthracene competitive binding, fluorescence. 350,000 compounds, 0.074% hits. P02791; active means well fitted inhibition curve with a large enough effect; inconclusive means small, poorly fitted or top-dose-only effect; inactive means no such curve, though single readings can be large or run the other way; further: potency means the concentration at half of the fitted maximal effect; on the % scale 0 is the no-effect control and ±100 the full control effect; nearly all actives have a fitted effect of over 20% in size
Target sequence (P02791 2-175 limits assumed): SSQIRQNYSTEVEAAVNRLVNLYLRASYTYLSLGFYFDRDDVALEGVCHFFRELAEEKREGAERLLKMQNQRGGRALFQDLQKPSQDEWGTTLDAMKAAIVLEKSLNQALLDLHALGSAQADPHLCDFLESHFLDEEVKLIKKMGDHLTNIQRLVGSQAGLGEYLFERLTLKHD
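In PBS, apoferritin at 10 uM is loaded with 1-AMA from a 50% saturated solution. After 10 min of compound exposure at ambient temperature, reduced 535 nm fluorescence indicates probe displacement.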
D2 PAM-2: D2 dopamine receptor (human) potentiation. P14416. HEK293 T-REx D2, calcium flux, EC20 dopamine potentiation. potentiation, % at 10 µM. 340,000 compounds, 0.34% hits. AID 485347;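 active means potentiation over 3 SD above the plate norm, cut at about 30% in these data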; further: 0% is about no effect
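Using a no-wash calcium dye in inducible, force-coupled HEK293 Trex cells expressing D2, we tracked fluorescence each second for 180 s after compound, then for 180 s after EC20 dopamine to detect augmented signalling.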
* hit, by the source's call; u = inconclusive; x = not tested or not shown. Compounds with a hit are over-represented: about 2.5% of the library has one in this group of screens.

SMILES	D2 ag-1	D2 ag-2	D2 PAM-1	D2 antagonist	Apoferritin bind	D2 PAM-2
Cc1ccc(SCC(=O)OCC(=O)N(C)CC(=O)Nc2ccccc2Cl)cc1C	1	2	6	33*	-13%	-1
Cc1ccc(NC(=O)CCC(=O)c2ccccc2)cc1	0	x	-7	x	x	x
CCOc1ccc(C(=O)c2cn(Cc3ccccc3OC)c3cc4c(cc3c2=O)OCCO4)cc1	x	-1	x	x	-12%	-1
O=C(COC(=O)c1nsc(Cl)c1Cl)NC1CCCCC1	1	0	-1	-17	-10%	1
O=C(OCn1nnc2ccccc2c1=O)c1cc2ccccc2o1	0	1	-5	69*	-5%	8
CCN1CCN(c2nc(N(C)c3ccccc3)nc(N)c2[N+](=O)[O-])CC1	-2	5	-14	49*	-16%	-19
FC(F)Oc1ccc(/C=N/c2c(-c3ccc(OC(F)F)cc3)nc3n2CCS3)cc1	0	0	-9	-8	-12%	35*
O=C1/C(=C/c2cccc3ccccc23)CCCc2ccccc21	-6	0	-8	11	u	59*
CC(C)Oc1cccc(C(=O)Nc2ccccc2N2CCOCC2)c1	2	0	-2	33*	u	-2
Cn1c(=O)n(C)c2cc(NS(=O)(=O)c3ccccc3[N+](=O)[O-])ccc21	0	x	22	x	-6%	x
CN1CCN(CCCNC(=O)CN2C(=O)COc3ccccc32)CC1	-7	0	0	-7	-10%	-2
COc1ccc(C2C(C(=O)c3cccs3)=C(O)C(=O)N2c2nnc(C)s2)cc1OC (configuration not stated)	1	14	-21	-30	u	6
Cc1nc(C(=O)NCC(=O)c2ccccc2)c(C(F)(F)F)o1	-5	0	-1	32*	-3%	-1
CC1Cc2ccccc2N1C(=O)C12CCC(C)(C(=O)C1)C2(C)C (configuration not stated)	0	1	-15	32*	-23%	x
O=C(Nc1cc2c(oc1=O)CCCC2=O)c1cccc(Cl)c1	-2	x	-13	x	u	x
COc1ccc(N2CCN(C(=O)CCS(=O)(=O)c3ccc(OC)cc3)CC2)cc1	0	0	-4	-10	-2%	32*
CC1(C)Cc2cccc(C(=O)NC3CCN(Cc4ccccc4)CC3)c2O1	0	0	-21	73*	6%	-19
O=C(O)c1cc2nccc(-c3ccco3)n2n1	-2	0	-7	1	114%	-1
CNc1nc(C)nc(-n2nc(C)cc2C)n1	-5	0	-3	35*	-6%	-4
Fc1ccc(OCCOCCN2CCCC2)cc1	3	x	-5	x	x	x
Cc1c(Cl)cccc1NC(=O)C1CC(=O)N(C2CCCC2)C1 (configuration not stated)	-2	x	-3	x	x	x
Cc1cc(NC(=O)CCCSc2nc(-c3ccco3)cc(C(F)(F)F)n2)n(-c2ccccc2)n1	0	-1	24	2	-1%	33*
O=C(Nc1cccc(F)c1)c1ccc2c(c1)OCO2	-1	5	-16	31*	13%	x
Cc1ccc(SCC(=O)Nc2cccc(S(=O)(=O)N3CCOCC3)c2)cc1C	-2	0	-4	35*	x	8
CC(=NO)c1ccc2c(c1)C(=NO)c1ccccc1-2	13	x	83*	x	x	x
SMILES	D2 ag-1	D2 ag-2	D2 PAM-1	D2 antagonist	Apoferritin bind	D2 PAM-2
O=S(=O)(c1ccc(Cl)cc1)n1ccc2cccnc21	-1	0	-10	19	-7%	38*
CC(C)(C)OC(=O)NCCCCCNC(=O)c1nc[nH]c1C(=O)NCC(=O)OCc1ccccc1	u	x	52*	x	x	x
CCN(C(=O)COC(=O)CCc1ccc(OC)cc1)c1c(N)n(Cc2ccccc2)c(=O)[nH]c1=O	0	0	11	34*	x	6
O=c1oc2ccccc2n1CCn1c2ccccc2c2nc3ccccc3nc21	-3	1	-8	4	0%	76*
Cc1cc(OCCN2CCCCCC2)ccc1[N+](=O)[O-]	-5	0	-10	34*	2%	-12
COc1ccc(NC2=CC(=O)CC(c3ccccc3)C2)c(OC)c1 (configuration not stated)	-1	-1	-3	31*	u	-5
COc1ccc(N(CC(=O)NCCc2ccc(OC)c(OC)c2)S(=O)(=O)c2c(C)noc2C)cc1	64*	1	-2	-12	-6%	-2
CCCCn1c(N)c(N(CCOC)C(=O)C2CCN(S(=O)(=O)c3ccc(C)c(C)c3)CC2)c(=O)[nH]c1=O	-4	0	9	13	x	5
COc1cc(CC(NC(C)=O)C(=O)NC2CCN(C(=O)c3ccc(C)cc3)CC2)cc(OC)c1 (configuration not stated)	0	0	-1	-15	11%	-1
O=C(NC(=O)N1CCCCCC1)c1ccc(Cl)cc1	-1	0	-5	32*	-15%	3
Cc1cccnc1NC1CCCCC1	1	1	-13	-2	-14%	3
CCCCOc1ccc(CNC(=S)N/N=C/c2ccc(OC)c(OC)c2)cc1	-1	1	3	-13	112%	3
CCS(=O)(=O)Nc1cccc(C2=NN(S(=O)(=O)c3ccc(F)cc3)C(c3cccs3)C2)c1 (configuration not stated)	-2	4	-6	4	-11%	-1
Cc1noc(/C=C/N(C)C)c1S(=O)(=O)N1CCC(C(=O)NC(C)(C)C)CC1	0	-1	0	31*	-15%	-4
COc1ccc(OCC(=O)N/N=C(/C)Cc2ccccc2)cc1	-5	0	-4	32*	-20%	7
CCCC(=O)Nc1ccc(S(=O)(=O)N2CCOCC2)cc1	2	0	0	10	4%	4
Cn1c(NCCO)nc2c1c(=O)n(Cc1cccc(Cl)c1)c(=O)n2C	-5	1	-8	-34	-3%	13
FC(F)(F)c1ccccc1NC(=S)NN=C1CCCCCC1	3	2	-8	-6	-18%	-4
O=C(C1COc2ccccc2O1)N1CCc2ccccc21 (configuration not stated)	0	0	26	35*	u	5
